Screening data: PubChem BioAssay, several laboratories
Calb FLC: affects C. albicans growth with fluconazole | growth inhibition, % (concentration not given with the values) | AID 1979 | C. albicans CaCi-2 (fluconazole-resistant clinical isolate) + fluconazole, Alamar Blue growth, 48 h | hit rate 0.57% among 300,000;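 active means growth inhibition above about 58% in most replicates, limit read from the data, passing the limit was not always enough; inconclusive means exactly half the replicates above a set limit; inactive means most replicates below a set limit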;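 further: all wells also contain fluconazole at 8 µg/ml as a sub-toxic cotreatment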
Mdm2-MdmX inh: inhibitors of human Mdm2/MdmX interaction | SaOS-2 split-luciferase Mdm2/MdmX complementation, luminescence | inhibition, % at 8 µM | hit rate 3% among 330,000 | AID 485346;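 active means inhibition of at least 50% at 8 µM in the primary screen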
Target sequence (O15151 whole entry, looked up): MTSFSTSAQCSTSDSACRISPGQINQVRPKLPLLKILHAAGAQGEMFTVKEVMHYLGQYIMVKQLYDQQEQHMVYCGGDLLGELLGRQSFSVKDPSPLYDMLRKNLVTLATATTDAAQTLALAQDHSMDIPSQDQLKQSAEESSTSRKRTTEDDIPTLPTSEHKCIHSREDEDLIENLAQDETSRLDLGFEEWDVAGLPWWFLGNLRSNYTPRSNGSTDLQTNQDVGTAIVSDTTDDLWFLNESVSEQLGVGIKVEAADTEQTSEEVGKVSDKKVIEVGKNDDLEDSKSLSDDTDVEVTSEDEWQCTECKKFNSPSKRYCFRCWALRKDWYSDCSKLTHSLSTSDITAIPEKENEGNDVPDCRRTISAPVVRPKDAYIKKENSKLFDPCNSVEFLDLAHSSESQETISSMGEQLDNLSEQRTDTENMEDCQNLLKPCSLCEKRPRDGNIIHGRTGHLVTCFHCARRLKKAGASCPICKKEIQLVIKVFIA
Target sequence (Q00987 whole entry, looked up): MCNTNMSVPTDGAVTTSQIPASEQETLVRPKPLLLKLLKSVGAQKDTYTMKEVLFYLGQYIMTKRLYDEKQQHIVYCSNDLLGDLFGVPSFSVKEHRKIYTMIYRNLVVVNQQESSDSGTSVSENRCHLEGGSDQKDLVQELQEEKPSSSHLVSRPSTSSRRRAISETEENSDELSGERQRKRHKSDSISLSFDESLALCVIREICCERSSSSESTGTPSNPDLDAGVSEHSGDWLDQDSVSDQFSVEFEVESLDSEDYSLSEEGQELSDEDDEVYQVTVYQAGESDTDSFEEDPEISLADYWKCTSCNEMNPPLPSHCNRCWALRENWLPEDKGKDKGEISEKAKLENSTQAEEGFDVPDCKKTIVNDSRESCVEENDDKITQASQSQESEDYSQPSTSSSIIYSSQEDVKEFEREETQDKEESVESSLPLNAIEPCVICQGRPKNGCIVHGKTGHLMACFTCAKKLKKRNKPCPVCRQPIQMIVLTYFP
SKKanGAS inh: inhibitors of SKKanGAS S. pyogenes growth in kanamycin (SK-promoter or general growth effect); BacTiter-Glo, 6 h; hit rate 1.3% among 300,000; inhibition, % at 7.5 µM;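 active means mean replicate score, as percent of positive control median, at least 50; inconclusive means mean below 50 but one replicate at or above 50; inactive means mean and every replicate below 50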;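 further: strain carries kanamycin resistance gene driven by streptokinase promoter and grows in 40 µg/ml kanamycin; loss of luminescence reflects streptokinase promoter inhibition or plain growth inhibition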
Beta apoptosis: blocks beta cell apoptosis | protection from apoptosis, % (test concentration not listed) | hit rate 0.8% among 300,000 | AID 435005 | INS-1E cytokine-induced death, ATP luminescence, 48 h; percent of positive-control rescue, neutral wells zero;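 active means Every replicate reaches about 75%, or at least half do and their mean reaches it too, limit read from the data; inconclusive means At least half of replicates reach the limit but their mean does not; inactive means Under half of replicates reach the limit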;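 further: higher means more ATP so stronger rescue from cytokine killing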
MPTP inh: inhibitors of mitochondrial permeability transition pore. isolated mouse mitochondria, Ca2+ swelling absorbance, 30 min. inhibition, % at 10 µM. hit rate 1.4% among 360,000;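 active means inhibition of 50% or more, scaled per plate between neutral and stimulator controls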
CSC inhib: cancer stem cell inhibition; cancer stem cell-like cells viability, luminescence; inhibition, % at 7.5 µM; hit rate 1.1% among 300,000; in the data active means inhibition above about 75%; inconclusive means no clear call, values can overlap the other calls; tested in HMLE shEcad cells
Rh123 counter: membrane potential counter-screen of mitochondrial pore inhibitors; shares compounds with MPTP inh; isolated mitochondria, Rhodamine 123 fluorescence; inhibition, % at 10 µM; hit rate 78% among 5,000; in the data active means inhibition above about 22%
MPTP swell DR: MPTP inhibition, dose response swelling confirmation | shares compounds with MPTP inh | isolated mitochondria swelling, absorbance | IC50, µM | hit rate 58% among 780; in the data active means IC50 below about 20 µM
MPTP cs DR: counter-screen for mitochondrial permeability transition pore inhibitors, dose response. IC50, µM. hit rate 49% among 780. isolated mitochondria counterscreen, fluorescence read-out. shares compounds with MPTP inh; in the data active means IC50 below about 80 µM
Numbers stand for hits; i = inactive; ? = inconclusive; nt = not tested or not shown. Hits are enriched below; roughly 5.4% of the tested compounds scored in any of these assays.

SMILES | Calb FLC | Mdm2-MdmX inh | SKKanGAS inh | Beta apoptosis | MPTP inh | CSC inhib | Rh123 counter | others
c1ccc(CNc2nc(-c3cccs3)nc3ccccc23)cc1 | i | nt | i | nt | 50.6 | nt | 57.6
CCCCc1c(-c2ccccc2OC)ncn1CCc1ccccc1OC | nt | nt | nt | nt | 80 | nt | 115
Cc1ccc2c(c1)c1c(n2CC(O)CNC(C)(C)C)CCCC1 (configuration not stated) | nt | nt | nt | nt | 70 | nt | i | MPTP swell DR=13;MPTP cs DR=i
COc1ccc(C(=O)NC(=S)NC(C)C)cc1Br | i | i | i | i | i | i | nt
Cc1ccc(C)c(SCC(=O)Nc2cccc(S(=O)(=O)N3CCOCC3)c2)c1 | nt | i | nt | nt | i | nt | nt
CC(C)(CC(=O)O)CC(=O)N1CCN(c2cc(C(F)(F)F)nc3ccccc23)CC1 | i | i | i | i | i | i | nt
CCN(CC)S(=O)(=O)c1ccc(C(=O)NNc2nc(-c3ccccc3)c3cc(Br)ccc3n2)cc1 | ? | i | i | i | i | i | nt
Cc1ccc(OC(C)C(=O)N=Nc2c(O)[nH]c3ccc([N+](=O)[O-])cc23)cc1 (configuration not stated) | i | i | i | i | 73 | i | 68
CCc1ccc(N=C2NC(=O)/C(=C/c3ccc(OCC(=O)O)c(OC)c3)S2)cc1 | i | i | i | nt | i | nt | nt
CN1CCc2c(OCC(=O)N3CCC(Cc4ccccc4)CC3)cccc2C1=O | i | i | i | i | 82 | i | 49
N#Cc1cnc2sc3ccccc3n2c1=N | i | i | i | i | 72 | i | 81
O=C1C2C3C=CC(O3)C2C(=O)N1N=C1CCCCC1 (configuration not stated) | nt | nt | nt | nt | i | nt | nt
Cc1ccc(NC(=O)Nn2cnnc2)cc1Cl | i | i | i | i | i | nt | nt
CC(C)(C)C(=O)Nc1ccc(Sc2ccc([N+](=O)[O-])cc2)cc1 | i | i | i | i | 96 | i | 93
O=C(NN=Cc1cc(Cl)ccc1[N+](=O)[O-])c1cccc2ccccc12 | nt | nt | nt | nt | i | nt | nt
Cn1nc(-c2ccccc2)cc1NC(=O)Nc1ccccc1F | i | i | i | i | i | i | nt
C=CCNCCOCCOc1ccc(Cl)cc1C(C)(C)C | i | i | i | i | 92 | i | i | MPTP swell DR=11;MPTP cs DR=i
O=S(=O)(Nc1nc2ccccc2s1)c1cnc(Cl)c(Br)c1 | i | i | i | i | 90 | i | 85
CC(=O)N1CCN(S(=O)(=O)c2cccc(C(=O)OCc3ccc(C(C)(C)C)cc3)c2)CC1 | nt | i | nt | nt | 90 | nt | 90
O=C(NCc1cccs1)Nc1ccc(Cl)cc1 | i | i | i | i | i | i | nt
Cc1ccc(/C(N)=N/OC(=O)c2ccco2)cc1 | i | i | i | i | i | i | nt
CCCCc1ccc(-n2nnnc2SCC(=O)Nc2cc(OC)c([N+](=O)[O-])cc2C)cc1 | i | i | i | i | 64 | i | 53
N#Cc1cccc(C#N)c1Oc1ccc(S(=O)(=O)Nc2ccccc2)cc1 | i | i | i | i | 54 | i | i | MPTP swell DR=i;MPTP cs DR=30
O=C(Cc1ccc([N+](=O)[O-])cc1)Nc1cccc(C(F)(F)F)c1 | i | i | i | i | 81 | i | 82
COc1ccc(CN(C)Cc2c(O)ccc3cc(Br)ccc23)cc1OC | i | i | i | i | 68 | i | 50
Cc1cc2oc(C(=O)NCCc3ccc(S(N)(=O)=O)cc3)c(C)c2cc1C | i | i | nt | i | i | i | nt
O=C(CNC(=O)c1cccc(Br)c1)N/N=C/c1ccc[nH]1 | i | i | i | i | i | i | nt
CC(C)S(=O)(=O)C1=NSC2=NC(=O)/C(=C\c3ccc(-c4ccccc4)o3)C(=N)N21 | i | nt | i | i | 106 | i | 68
O=C(CSc1nc(-c2cccs2)cc(C(F)(F)F)n1)Nc1cc(OCC(F)(F)C(F)F)cc([N+](=O)[O-])c1 | i | i | i | i | 93 | i | 80
